Broadly, the GI50 is the concentration at which growth is held to half of that of the control. Low readings indicate more potent growth inhibition, high ones less potent growth inhibition.

The values below come from ChEMBL document CHEMBL1201862, “PubChem BioAssay data set” (2004).

About 3,500 (8%) of roughly 44,000 sequences were called active. No stated cut-off is given here; in the data, active = GI50 up to about 1.1 µM and inactive = higher. The list is a sample of the results. Entries with a potency or affinity are not part of this list.

This test deals with PC-3.
For the substance “[Bis(aminomethyl)pentamethylenesilane]tetrachloropaltinum(IV), CHEMBL2146204”, the GI50 stood at 1.83 µM. That is a single-digit micromolar value.

With “[Bis(aminomethyl)dimethylsilane]tetrachloroplatinum(IV), CHEMBL2146190”, the GI50 is 22.9 µM.

In turn, “[Bis(aminomethyl)tetramethylenesilane]tetrachloropaltinum(IV), CHEMBL2146189” returned a GI50 of 8.36 µM.

As for CISPLATIN, CHEMBL11359, halving of growth (GI50) required 5.01 µM. This GI50 lies about 1.7-fold lower than the previous one.

On to “[Bis(aminomethyl)tetramethylenesilane]dichloropaltinum(II), CHEMBL2146205”, for which the GI50 is 7.19 µM. This GI50 and that of the substance before are within 1.5-fold of each other.

In turn, “[Bis(aminomethyl)pentamethylenesilane]dichloropaltinum(II), CHEMBL2146202” returned a GI50 of 1.64 µM. This GI50 lies about 4.4-fold lower than the previous one.
